# From PubChem BioAssay (NCATS)
# Records with an inconclusive call do not appear. A call without a number means that no potency is given here. Calls of active or inactive are those of the source. Unless noted, the call rests on the fitted dose curve; in most records, active means well fitted curve in the direction sought with a large enough effect; inconclusive means small, poorly fitted or top-dose-only effect, or another doubt; inactive means no such curve, though single readings can be large; an effect the other way counts as inactive or inconclusive. Positions of bridges follow the written chain, without caps; N, C: chain ends. Non-standard residues stand in square brackets, D forms with d. Residues, ends and D or L forms follow the SMILES beside them. ξ: configuration not given here. *: point of attachment. Octanoyl(6-Me) = CCC(C)CCCCC(=O)*; ξThr(3R) = C[C@@H](O)C(N)C(=O)O; dDab = NCC[C@@H](N)C(=O)O; Dab = NCC[C@H](N)C(=O)O
# How the values were obtained:
# [1] = qHTS to identify inhibitors of the type 1 interferon - major histocompatibility complex class I in skeletal muscle: primary screen against the NCATS Mechanism Interrogation Plate v5.0 (MIPE) Libary (AID 1347411); further: nearly all actives have a fitted effect of over 65% in size; further: potency means the concentration at half of the fitted maximal effect
# Method in brief: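 Luminescence from HiBiT-tagged endogenous HLA-B*08:01 served as the MHC class I read-out. CRISPR-engineered C25cl48 human myoblasts received 4.0 ng/ml IFN-beta plus compound for 24 hrs, with an 11-point, 1:3 series topping at 46 uM final.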
# [2] = target: Calcium and integrin-binding protein 1 (Homo sapiens) (UniProt Q99828); assay: Primary qHTS for Identification of Calcium Integrin Binding Protein 1 (CIB1) Competitor (AID 1508620);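 further: GST tagged CIB1 binding a fluorescein labelled alphaIIb integrin peptide tracer; top concentration of the series differs between compounds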
# Chain of Calcium and integrin-binding protein 1 (Homo sapiens) (Q99828 whole entry, looked up): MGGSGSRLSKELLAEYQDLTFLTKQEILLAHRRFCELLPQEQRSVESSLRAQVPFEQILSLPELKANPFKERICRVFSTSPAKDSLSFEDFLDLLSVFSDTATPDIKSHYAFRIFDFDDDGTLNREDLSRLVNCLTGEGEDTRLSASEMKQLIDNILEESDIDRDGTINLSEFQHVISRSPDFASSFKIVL
# Method in brief: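 CIB1-GST (1 uM final) and compound incubated 15 min at room temperature before adding FITC-alphaIIb peptide tracer (100 nM final). Competition for binding read by fluorescence polarization (ex 480, em 540) after another 15 min at room temperature.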
# [3] = Primary qHTS for small molecule stabilizers of the endoplasmic reticulum resident proteome: Secreted ER Calcium Modulated Protein (SERCaMP) assay (AID 1508630)
# Method in brief: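 GLuc-SERCaMP-expressing SH-SY5Y cells, pretreated 16 h with compound, are challenged with thapsigargin to empty ER calcium stores; after 4 h, coelenterazine is added directly to the medium and luminescence is imaged.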
# [4] = target: Cytochrome P450 2C9 (Homo sapiens) (UniProt P11712); assay: Cytochrome P450 family 2 subfamily C member 9 (CYP2C9) small molecule antagonists: luciferase biochemical (cell-free) qHTS assay (AID 1645842; active means well fitted curve in the direction sought with a large enough effect in the repeat runs; an effect the other way counts as inactive or inconclusive; further: nearly all actives have a fitted effect of over 55% in size; further: potency means the concentration at half of the fitted maximal effect)
# Chain of Cytochrome P450 2C9 (Homo sapiens) (P11712 whole entry, looked up): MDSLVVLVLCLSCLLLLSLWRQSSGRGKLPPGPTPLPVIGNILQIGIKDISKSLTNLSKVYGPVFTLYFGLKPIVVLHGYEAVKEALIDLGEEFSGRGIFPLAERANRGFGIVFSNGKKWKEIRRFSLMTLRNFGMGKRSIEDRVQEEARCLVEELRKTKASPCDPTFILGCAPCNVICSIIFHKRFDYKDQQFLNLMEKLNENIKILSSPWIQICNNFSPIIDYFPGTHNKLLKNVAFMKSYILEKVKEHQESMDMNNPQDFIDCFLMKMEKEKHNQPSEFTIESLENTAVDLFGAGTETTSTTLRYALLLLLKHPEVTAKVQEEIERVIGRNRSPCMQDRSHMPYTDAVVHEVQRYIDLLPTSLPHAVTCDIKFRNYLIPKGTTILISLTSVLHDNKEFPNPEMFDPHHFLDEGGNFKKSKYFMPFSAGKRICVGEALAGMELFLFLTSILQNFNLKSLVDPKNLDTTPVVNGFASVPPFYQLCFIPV
# Method in brief: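 Luminescence, after 20 min with luciferin detection reagent, reflected CYP2C9 turnover during a 1 h NADPH-driven reaction at 37C. Enzyme-substrate mix contained 0.4% bovine serum albumin and was preincubated with compound 10 min at room temperature.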
# [5] = target: Cytochrome P450 2D6 (Homo sapiens) (UniProt P10635); assay: Cytochrome P450 family 2 subfamily D member 6 (CYP2D6) small molecule antagonists: luciferase biochemical (cell-free) qHTS assay (AID 1645840; active means well fitted curve in the direction sought with a large enough effect in the repeat runs; an effect the other way counts as inactive or inconclusive; further: nearly all actives have a fitted effect of over 55% in size; further: potency means the concentration at half of the fitted maximal effect)
# Chain of Cytochrome P450 2D6 (Homo sapiens) (P10635 whole entry, looked up): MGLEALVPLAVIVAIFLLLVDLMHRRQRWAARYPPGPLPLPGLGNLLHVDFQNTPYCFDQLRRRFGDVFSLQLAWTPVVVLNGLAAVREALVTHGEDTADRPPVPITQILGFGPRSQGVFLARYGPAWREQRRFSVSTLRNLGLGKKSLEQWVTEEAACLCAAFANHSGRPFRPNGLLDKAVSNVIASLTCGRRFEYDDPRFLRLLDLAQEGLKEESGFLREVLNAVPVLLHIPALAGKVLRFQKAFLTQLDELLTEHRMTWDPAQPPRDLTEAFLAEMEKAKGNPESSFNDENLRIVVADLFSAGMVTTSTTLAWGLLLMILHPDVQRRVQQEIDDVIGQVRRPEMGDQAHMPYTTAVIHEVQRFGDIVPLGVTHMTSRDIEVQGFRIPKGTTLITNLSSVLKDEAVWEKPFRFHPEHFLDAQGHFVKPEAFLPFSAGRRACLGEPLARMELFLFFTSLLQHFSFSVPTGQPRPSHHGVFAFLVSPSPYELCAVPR
# Method in brief: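 P450-Glo luminescent screen: recombinant CYP2D6 enzyme–proluciferin substrate mix preincubated with compound 10 min at room temperature, then NADPH regeneration added for 1 h at room temperature. Detection reagent added for 20 min; luciferin light read as relative luminescence units.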
# [6] = target: Cytochrome P450 3A4 (Homo sapiens) (UniProt P08684); assay: Cytochrome P450 family 3 subfamily A member 4 (CYP3A4) small molecule antagonists: luciferase qHTS assay (AID 1645841; active means well fitted curve in the direction sought with a large enough effect in the repeat runs; an effect the other way counts as inactive or inconclusive; further: potency means the concentration at half of the fitted maximal effect; nearly all actives have a fitted effect of over 45% in size)
# Chain of Cytochrome P450 3A4 (Homo sapiens) (P08684 whole entry, looked up): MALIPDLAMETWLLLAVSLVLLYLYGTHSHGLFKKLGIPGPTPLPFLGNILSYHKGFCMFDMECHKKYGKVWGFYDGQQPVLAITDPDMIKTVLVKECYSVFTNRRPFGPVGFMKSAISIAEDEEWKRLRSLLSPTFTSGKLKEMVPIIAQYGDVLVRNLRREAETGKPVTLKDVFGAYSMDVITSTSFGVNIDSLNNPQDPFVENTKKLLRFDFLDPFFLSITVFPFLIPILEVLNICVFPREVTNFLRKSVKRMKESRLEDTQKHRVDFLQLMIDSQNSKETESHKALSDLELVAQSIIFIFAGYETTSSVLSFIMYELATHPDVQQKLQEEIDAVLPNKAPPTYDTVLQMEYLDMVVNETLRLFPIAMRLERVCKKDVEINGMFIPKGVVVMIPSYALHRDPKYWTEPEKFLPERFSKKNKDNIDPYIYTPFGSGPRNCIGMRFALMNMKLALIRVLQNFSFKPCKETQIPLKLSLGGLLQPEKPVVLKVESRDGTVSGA
# Method in brief: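 Luminescent CYP3A4 activity readout: compounds plus enzyme-substrate mix 10 min at room temperature, reaction started with NADPH regenerating system for 1 h, stopped with detection reagent, read after 20 min. Ketoconazole served as control.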
Structure (SMILES),Potency [1],Potency [2],outcome [3],Potency [4],Potency [5],Potency [6]
CCS(=O)(=O)Nc1ccc2[nH]c(O)c(C(=Nc3ccc(CN4CCCCC4)cc3)c3ccccc3)c2c1,2.62 µM (active),inactive,inactive,–,–,–
C[C@](Cc1c[nH]c2ccccc12)(NC(=O)OC1C2CC3CC(C2)CC1C3)C(=O)NC[C@H](NC(=O)CCC(=O)O)c1ccccc1 (stereo partly drawn),inactive,inactive,inactive,–,–,–
CC(C)[C@H](CO)Nc1nc(Nc2cccc(Cl)c2)c2ncn(C(C)C)c2n1,16.5 µM (active),inactive,inactive,–,–,–
Cc1ccc(O)c(C(CCN(C(C)C)C(C)C)c2ccccc2)c1 (stereo not drawn),inactive,inactive,inactive,–,–,–
OC[C@H]1OC(O)C[C@@H](O)[C@H]1O (stereo partly drawn),inactive,inactive,inactive,–,–,–
Nc1nc(N)c2nc(-c3cccc(O)c3)c(-c3cccc(O)c3)nc2n1,inactive,inactive,inactive,–,–,–
Cc1ccc2nc(NCCN)c3ncc(C)n3c2c1,4.66 µM (active),inactive,inactive,–,–,–
COC(=O)C1C2CC3c4[nH]c5cc(OC)ccc5c4CCN3CC2CC(OC(=O)c2cc(OC)c(OC)c(OC)c2)C1OC (stereo not drawn),inactive,inactive,inactive,–,–,–
O=C(CN1C(=O)C2(CCCC2)NC[C@H]1c1cc(F)cc(F)c1)Nc1ccc2c(c1)C[C@@]1(C2)C(=O)Nc2ncccc21,inactive,inactive,inactive,–,–,–
O=c1ccn([C@@H]2O[C@H](CO)[C@H](O)[C@@H]2F)c(=O)[nH]1,inactive,inactive,inactive,–,–,–
COc1cc(O)c2c(c1)C1OC1C[C@H](O)[C@H](O)C(=O)C=CC[C@H](C)OC2=O (stereo partly drawn),13.1 µM (active),inactive,inactive,–,–,–
c1cc(N[C@@H]2CCNC2)nc(-c2cnc3ccc(-c4cn[nH]c4)cn23)c1,0.829 µM (active),inactive,inactive,–,–,–
COc1ccc(S(=O)(=O)Nc2cc(-c3c(O)ccc4ccccc34)c(O)c3ccccc23)cc1,16.5 µM (active),inactive,inactive,–,–,–
Cc1cc(Nc2ncc3c(n2)N(C)C(=O)N(c2cc(NC(=O)c4cccc(C(F)(F)F)c4)ccc2C)C3)n(C)n1,0.234 µM (active),inactive,inactive,–,–,–
CCC(C)CCCCC(=O)N[C@@H](CCN)C(=O)NC(C(=O)N[C@H](CCN)C(=O)N[C@@H]1CCNC(=O)C([C@@H](C)O)NC(=O)[C@@H](CCN)NC(=O)[C@@H](CCN)NC(=O)[C@@H](CC(C)C)NC(=O)[C@H](Cc2ccccc2)NC(=O)[C@H](CCN)NC1=O)[C@@H](C)O (stereo partly drawn) ({Octanoyl(6-Me)}-[Dab][ξThr(3R)][dDab][dDab][Dab]F[dL][dDab][dDab][ξThr(3R)]; lactam 4-C),inactive,inactive,inactive,–,–,–
O=C(O)c1ccc(Nc2ncc3c(n2)-c2ccc(Cl)cc2C(c2c(F)cccc2F)=NC3)cc1,inactive,inactive,inactive,21.3 µM (active),–,–

Structure (SMILES),Potency [1],Potency [2],outcome [3],Potency [4],Potency [5],Potency [6]
C#CCC(Cc1cnc2nc(N)nc(N)c2n1)c1ccc(C(=O)N[C@@H](CCC(=O)O)C(=O)O)cc1 (stereo partly drawn),inactive,inactive,inactive,inactive,inactive,–
C[C@@H]1C(=O)O[C@H]2CC34[C@H]5C[C@@H](C(C)(C)C)C36[C@H](OC(=O)[C@@H]6O)O[C@@]4(C(=O)O5)[C@]21O (stereo partly drawn),inactive,inactive,inactive,–,–,–
CC(C)NC[C@@H](C(=O)N1CCN(c2ncnc3c2[C@H](C)C[C@H]3O)CC1)c1ccc(Cl)cc1,inactive,inactive,inactive,–,–,–
O=C1CSC(=O)N1C(CCc1ccncc1)COc1ccc(-c2cccc([N+](=O)[O-])c2)cc1 (stereo not drawn),inactive,inactive,inactive,–,inactive,–
CCCNS(=O)(=O)Nc1ncnc(OCCOc2ncc(Br)cn2)c1-c1ccc(Br)cc1,inactive,inactive,inactive,–,–,–
NC1=N[C@H]2[C@H](CS[C@H]2CCCCC(=O)O)N1,inactive,inactive,–,inactive,inactive,–
COc1ccc(S(=O)(=O)Nc2cccnc2Nc2ccc(O)cc2)cc1,inactive,inactive,inactive,8.49 µM (active),–,–
CCCCOc1ccc(C(=O)Nc2ccc(F)cc2F)cc1,inactive,inactive,inactive,7.56 µM (active),–,–
CCOc1cc2c(c(F)c1OCC)C(=N)N(CC(=O)c1cc(N3CCOCC3)c(OC)c(C(C)(C)C)c1)C2,14.7 µM (active),inactive,inactive,6.01 µM (active),5.35 µM (active),–
Nc1nc(=O)n([C@H]2C[C@H](O)[C@@H](CO)O2)cc1F,inactive,inactive,inactive,–,–,–
NC(=O)Nc1cc(-c2ccc(CN3CCOCC3)cc2)sc1C(N)=O,7.39 µM (active),inactive,inactive,–,–,–
C=CC(=O)Nc1ccc2ncnc(Nc3ccc(OCc4cccc(F)c4)c(Cl)c3)c2c1,10.4 µM (active),inactive,–,3.38 µM (active),inactive,–
COC[C@H](NC(=O)c1cnc(C)s1)C(=O)N[C@@H](COC)C(=O)N[C@@H](Cc1ccccc1)C(=O)[C@@]1(C)CO1,0.0523 µM (active),inactive,inactive,inactive,inactive,10.7 µM (active)
N#Cc1c(C2CCNCC2)cc(-c2c(O)cccc2OCC2CC2)nc1N,8.29 µM (active),inactive,inactive,8.49 µM (active),0.674 µM (active),–
O=[N+]([O-])c1cn2c(n1)OC[C@@H](OCc1ccc(OC(F)(F)F)cc1)C2,inactive,inactive,inactive,–,–,–
